# Measurements published in PubChem BioAssay (NCATS).
# Records with an inconclusive call do not appear. This is one part of the list. A call without a number means that no potency is given here. The source made the active and inactive calls. Unless noted, the call rests on the fitted dose curve; in most records, active means well fitted curve in the direction sought with a large enough effect; inconclusive means small, poorly fitted or top-dose-only effect, or another doubt; inactive means no such curve, though single readings can be large; an effect the other way counts as inactive or inconclusive.
# Assays:
# [1] = target: ATP-dependent DNA helicase Q1 (Homo sapiens) (UniProt P46063); assay: qHTS Validation Assay for Inhibitors of RecQ-Like Dna Helicase 1 (RECQ1) (AID 2353); further: potency means the concentration at half of the fitted maximal effect
# In short: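 50 nM RECQ1T1 preincubated 15 min with compound in Tris pH 8.0 buffer with MgCl2, DTT, Tween-20 and 2.5 ug/ml poly(dI-dC); started with 200 nM TAMRA/BHQ-2 forked duplex and 2 mM ATP. Unwinding read as fluorescence (525/598 nm), two reads 2 h apart.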
# [2] = target: RecQ-like DNA helicase BLM (Homo sapiens) (UniProt P54132); assay: qHTS Validation Assay for Inhibitors of Bloom's syndrome helicase (BLM) (AID 2364); further: potency means the concentration at half of the fitted maximal effect
# In short: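 50 nM BLM preincubated 15 min at room temperature with compound in pH 8.0 Tris buffer containing 2.5 ug/ml poly(dI-dC); started with 200 nM TAMRA/BHQ-2 forked duplex and 2 mM ATP (final). Unwinding read as TAMRA fluorescence increase, two reads 2 h apart.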
# [3] = Cytometric Cell-Based qHTS for Inhibitors of the mTORC1 Signaling Pathway in MEF (Tsc2-/-, p53-/-) Cells (AID 2660); further: potency means the concentration at half of the fitted maximal effect
# In short: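 Readout: Alexa-488 phospho-rpS6 (Ser235/236) intensity divided by PI intensity, thresholded against 7.5 nM rapamycin wells and reported as % positive cells. PI cell count served as the viability measure. Compound exposure was 24 hrs at 37 degree Celsius.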
# [4] = High Content Imaging Cell-Based qHTS for Inhibitors of the mTORC1 Signaling Pathway in MEF (Tsc2-/-, p53-/-) Cells (AID 2666);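 further: percent of cells scored positive for phospho-rpS6 Ser235/236 immunostaining by imaging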; further: potency means the concentration at half of the fitted maximal effect
# In short: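 Phospho-rpS6 (Ser235/236) immunofluorescence, normalized and scored as % positive cells using rapamycin and DMSO controls, was read in empty-vector Tsc2-/-, p53-/- MEFs after 24 h compound exposure at 37 C; propidium iodide counted cells.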
# [5] = Validation screen for inhibitors of Lassa infection (AID 463096; calls by dose curve; further: potency means the concentration at half of the fitted maximal effect)
# [6] = Validation screen for small molecules that induce DNA re-replication in MCF 10A normal breast cells (AID 463097); further: nearly all actives have a fitted effect of over 60% in size; further: potency means the concentration at half of the fitted maximal effect
# In short: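 MCF 10A cells exposed to compound 48 hr at 37 C, 5% CO2, then Hoechst-stained 40 min. Laser-scanning imaging of nuclear DNA content (405 nm ex, 500-530 nm em); re-replication scored as rise in nuclei with elevated fluorescence intensity.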
# [7] = High Content Imaging Cell-Based qHTS for Inhibitors of the mTORC1 Signaling Pathway in MEF Cells (AID 2667); further: potency means the concentration at half of the fitted maximal effect
# In short: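 WT MEFs (Tsc2-/-, p53-/- re-expressing Tsc2), in DMEM + 10% FBS, were treated with compound for 24 h at 37 C. Cells were then fixed and stained for phospho-rpS6 Ser235/236 with propidium iodide as cell count. Values are % positive cells, with thresholds set against rapamycin-treated cells.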
# [8] = Cytometry Cell-Based qHTS for Inhibitors of the mTORC1 Signaling Pathway in MEF cells (AID 2668); further: potency means the concentration at half of the fitted maximal effect
# In short: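 MEFs (Tsc2-/-, p53-/- stably expressing WT Tsc2) treated 24 h at 37 degree Celsius, fixed, stained with Alexa-488 anti-phospho-rpS6 Ser235/236 and propidium iodide; Acumen laser scanning. Reported as % positive cells, phospho-S6 normalized to PI.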
# [9] = target: Endonuclease 4 (Escherichia coli (strain K12)) (UniProt P0A6C1); assay: Counterscreen for APE1 Inhibitors: qHTS Assay for Inhibitors of Endonuclease IV (AID 2565)
# In short: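 Cleavage of a quenched abasic-site DNA duplex (50 nM, 5'-TAMRA, 3'-BHQ-2) by 2 nM enzyme is followed as fluorescence increase. Compounds are preincubated with enzyme 15 min at room temperature before substrate addition.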
# [10] = target: DNA repair nuclease/redox regulator APEX1 (Homo sapiens) (UniProt P27695); assay: Confirmation qHTS Assay for Inhibitors of the Human Apurinic/apyrimidinic Endonuclease 1 (APE1) (AID 2572);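 further: fluorescence gain from purified APE1 cutting a TAMRA/BHQ-2 THF abasic duplex; nearly all actives have a fitted effect of over 30% in size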
# In short: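 Readout: kinetic fluorescence (Ex 525, Em 598 nm) from APE1 incision of a 5'-TAMRA, 3'-BHQ-2 duplex containing a THF abasic site at 50 nM final. Compound preincubation 15 min, room temperature.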
# Chain of RecQ-like DNA helicase BLM (Homo sapiens) (P54132 whole entry, looked up): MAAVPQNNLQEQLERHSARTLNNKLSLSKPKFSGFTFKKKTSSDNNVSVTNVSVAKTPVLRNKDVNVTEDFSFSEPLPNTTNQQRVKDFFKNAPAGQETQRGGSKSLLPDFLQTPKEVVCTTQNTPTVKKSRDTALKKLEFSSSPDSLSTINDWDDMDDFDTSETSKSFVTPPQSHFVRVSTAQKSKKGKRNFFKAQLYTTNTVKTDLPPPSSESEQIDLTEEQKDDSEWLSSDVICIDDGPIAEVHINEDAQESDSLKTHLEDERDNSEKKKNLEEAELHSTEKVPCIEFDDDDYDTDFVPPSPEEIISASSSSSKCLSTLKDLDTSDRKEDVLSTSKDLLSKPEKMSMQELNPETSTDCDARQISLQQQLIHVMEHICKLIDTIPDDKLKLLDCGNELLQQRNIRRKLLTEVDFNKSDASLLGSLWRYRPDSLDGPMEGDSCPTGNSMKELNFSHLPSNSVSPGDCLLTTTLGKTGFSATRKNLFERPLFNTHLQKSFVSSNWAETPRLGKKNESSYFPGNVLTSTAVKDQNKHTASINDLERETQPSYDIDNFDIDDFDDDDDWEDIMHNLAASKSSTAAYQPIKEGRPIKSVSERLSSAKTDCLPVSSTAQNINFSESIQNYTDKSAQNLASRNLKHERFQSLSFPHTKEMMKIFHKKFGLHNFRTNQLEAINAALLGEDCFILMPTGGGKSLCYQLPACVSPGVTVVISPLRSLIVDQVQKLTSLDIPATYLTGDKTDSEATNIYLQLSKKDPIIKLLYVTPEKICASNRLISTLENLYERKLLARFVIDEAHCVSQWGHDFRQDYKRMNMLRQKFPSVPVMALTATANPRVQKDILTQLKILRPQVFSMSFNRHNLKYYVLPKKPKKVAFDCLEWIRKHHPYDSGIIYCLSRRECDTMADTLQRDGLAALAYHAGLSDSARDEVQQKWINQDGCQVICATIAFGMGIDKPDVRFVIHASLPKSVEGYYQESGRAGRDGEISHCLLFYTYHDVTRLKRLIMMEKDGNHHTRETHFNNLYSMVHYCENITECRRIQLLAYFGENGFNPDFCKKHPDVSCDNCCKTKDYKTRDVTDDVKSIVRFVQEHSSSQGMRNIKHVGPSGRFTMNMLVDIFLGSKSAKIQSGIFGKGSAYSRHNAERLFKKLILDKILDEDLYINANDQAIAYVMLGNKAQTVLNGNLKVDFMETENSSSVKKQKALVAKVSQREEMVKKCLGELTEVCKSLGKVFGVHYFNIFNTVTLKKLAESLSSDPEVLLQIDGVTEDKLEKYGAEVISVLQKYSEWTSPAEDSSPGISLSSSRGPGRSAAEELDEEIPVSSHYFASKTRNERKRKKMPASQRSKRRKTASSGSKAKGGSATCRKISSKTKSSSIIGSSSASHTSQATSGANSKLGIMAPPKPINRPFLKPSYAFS
# Chain of ATP-dependent DNA helicase Q1 (Homo sapiens) (P46063 whole entry, looked up): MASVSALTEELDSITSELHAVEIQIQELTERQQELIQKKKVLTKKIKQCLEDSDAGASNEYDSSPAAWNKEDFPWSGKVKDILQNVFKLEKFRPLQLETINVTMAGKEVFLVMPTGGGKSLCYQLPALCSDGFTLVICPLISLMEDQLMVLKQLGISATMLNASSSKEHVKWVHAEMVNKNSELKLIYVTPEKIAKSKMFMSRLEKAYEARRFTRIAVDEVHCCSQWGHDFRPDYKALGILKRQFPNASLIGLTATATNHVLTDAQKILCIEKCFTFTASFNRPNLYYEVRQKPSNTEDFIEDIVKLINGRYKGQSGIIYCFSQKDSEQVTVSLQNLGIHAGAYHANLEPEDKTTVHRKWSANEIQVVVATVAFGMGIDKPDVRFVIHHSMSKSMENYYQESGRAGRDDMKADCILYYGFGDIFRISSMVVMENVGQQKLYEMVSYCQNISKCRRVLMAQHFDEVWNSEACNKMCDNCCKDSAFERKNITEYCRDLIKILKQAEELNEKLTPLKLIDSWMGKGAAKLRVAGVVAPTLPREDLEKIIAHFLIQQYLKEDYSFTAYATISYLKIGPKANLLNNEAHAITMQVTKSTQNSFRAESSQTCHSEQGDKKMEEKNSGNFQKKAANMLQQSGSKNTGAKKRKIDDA
# Chain of DNA repair nuclease/redox regulator APEX1 (Homo sapiens) (P27695 whole entry, looked up): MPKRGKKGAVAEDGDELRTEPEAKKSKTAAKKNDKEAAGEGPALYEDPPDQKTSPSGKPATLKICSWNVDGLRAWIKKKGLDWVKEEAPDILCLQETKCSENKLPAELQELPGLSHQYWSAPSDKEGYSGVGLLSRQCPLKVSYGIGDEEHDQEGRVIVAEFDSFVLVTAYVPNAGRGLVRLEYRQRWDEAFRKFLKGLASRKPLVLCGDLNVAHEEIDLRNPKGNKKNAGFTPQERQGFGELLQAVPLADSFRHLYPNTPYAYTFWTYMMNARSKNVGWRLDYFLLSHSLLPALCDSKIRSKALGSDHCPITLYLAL
SMILES,Potency [1],Potency [2],Potency [3],Potency [4],Potency [5],Potency [6],Potency [7],Potency [8],outcome [9],outcome [10]
CCCCCCC(C)(C)c1ccc([C@@H]2C[C@H](O)CC[C@H]2CCCO)c(O)c1,inactive,–,–,–,–,–,–,–,–,–
OCc1cnc[nH]1,inactive,inactive,inactive,inactive,inactive,inactive,–,–,–,–
O=[N+]([O-])c1cc(O)c(O)c([N+](=O)[O-])c1,inactive,inactive,inactive,inactive,–,inactive,inactive,inactive,–,–
COc1ccc(CNC(=O)/C=C/c2ccc3[nH]cc(CCN(C)C)c3c2)cc1,inactive,inactive,inactive,inactive,inactive,inactive,inactive,–,–,–
CC(N)Cc1c[nH]c2ccc(OCc3cccs3)cc12 (stereo not given),inactive,inactive,inactive,inactive,inactive,inactive,–,–,–,–
Clc1ccc(N2CC3CCC(C2)N3)nn1,inactive,inactive,inactive,inactive,inactive,inactive,–,–,–,–
O=[N+]([O-])c1ccc2nc(N3CCNCC3)ccc2c1,inactive,inactive,inactive,inactive,–,inactive,–,inactive,–,–
CCCN(CCC)CCc1ccc(O)c(O)c1,inactive,inactive,inactive,inactive,inactive,inactive,inactive,inactive,–,–
C[C@@H]1O[C@H](C[N+](C)(C)C)CS1,inactive,inactive,inactive,inactive,inactive,inactive,–,inactive,–,–
C[N+](C)(C)CC#CCN1CCCC1=O,inactive,inactive,inactive,inactive,inactive,inactive,–,–,–,–
CN1C2CCC1CC(OC(c1ccccc1)c1ccccc1N)C2 (stereo not given),inactive,inactive,inactive,inactive,inactive,inactive,–,–,–,–
c1ccc2c(N3CCNCC3)cccc2c1,inactive,inactive,inactive,inactive,inactive,inactive,–,–,–,–
CC(C)NP(=O)(NC(C)C)OP(=O)(NC(C)C)NC(C)C,inactive,inactive,inactive,inactive,inactive,inactive,inactive,–,–,–
NC(=O)COc1c(F)cc(SCCNS(=O)(=O)c2ccccc2)cc1F,inactive,inactive,inactive,inactive,inactive,inactive,inactive,inactive,–,–
CCCN1CC[C@@H]2c3cc(O)ccc3CC[C@@H]21,inactive,inactive,inactive,inactive,inactive,inactive,inactive,inactive,–,–
NC(Cc1ccc(N(CCCl)CCCl)cc1)C(=O)O (stereo not given),inactive,inactive,inactive,inactive,8.91 µM (active),inactive,inactive,inactive,–,–
c1ccc2cc(CC3=NCCN3)ccc2c1,inactive,inactive,inactive,inactive,inactive,inactive,–,–,–,–
CN(N=O)c1ccc(O)c(O)c1,1.12 µM (active),6.31 µM (active),inactive,inactive,inactive,inactive,inactive,inactive,–,–
C#CCN[C@H](C)Cc1ccccc1,inactive,inactive,inactive,inactive,inactive,inactive,inactive,–,–,–
NC(Cc1cc(O)c(O)cc1O)C(=O)O (stereo not given),1.41 µM (active),3.16 µM (active),inactive,inactive,–,inactive,–,inactive,–,–
NCCc1ccc(S(=O)(=O)F)cc1,inactive,inactive,inactive,inactive,inactive,inactive,–,–,–,–
COc1ccc2c(c1)[C@@]13CCCC[C@H]1[C@@H](C2)NCC3,inactive,inactive,inactive,inactive,–,inactive,inactive,–,–,–
CN1CCc2cccc(Cl)c2CC1,inactive,inactive,inactive,inactive,inactive,inactive,inactive,inactive,–,–
NCC(CP(=O)(O)O)c1ccc(Cl)cc1 (stereo not given),inactive,inactive,inactive,inactive,inactive,inactive,inactive,–,–,–
NC(C(=O)O)c1cc(=O)[nH]o1 (stereo not given),inactive,inactive,inactive,inactive,inactive,inactive,inactive,–,–,–
CCCCCCCCCCCCCC(=O)O[C@@H]1[C@@H](C)[C@@]2(O)[C@@H](C=C(CO)C[C@@]3(O)C(=O)C(C)=C[C@@H]23)C2C(C)(C)[C@@]21OC(C)=O (stereo not given in full),inactive,–,–,–,–,–,–,–,–,–
C[C@H](Cc1ccc2c(c1)OC(C(=O)O)(C(=O)O)O2)NC[C@H](O)c1cccc(Cl)c1,inactive,inactive,inactive,inactive,inactive,inactive,inactive,–,–,–

SMILES,Potency [1],Potency [2],Potency [3],Potency [4],Potency [5],Potency [6],Potency [7],Potency [8],outcome [9],outcome [10]
C[N+](C)(C)CCOC(=O)CBr,inactive,inactive,inactive,inactive,inactive,inactive,–,inactive,–,–
NC(=O)c1ccc(OCC(O)CN2CC=C(c3ccc(F)cc3)CC2)cc1 (stereo not given),inactive,inactive,inactive,inactive,inactive,inactive,inactive,inactive,–,–
CC(=O)NBr,inactive,inactive,inactive,inactive,inactive,inactive,inactive,–,inactive,inactive
c1ccc2c(c1)[I+]c1ccccc1-2,inactive,inactive,–,3.29 µM (active),0.251 µM (active),6.31 µM (active),0.0585 µM (active),–,inactive,–
CCOC(=O)c1ncn2c1[C@@H]1CCCN1C(=O)c1cc(OC)ccc1-2,inactive,inactive,inactive,inactive,inactive,inactive,inactive,–,–,–
NNC(N)=O,inactive,inactive,inactive,inactive,inactive,inactive,inactive,–,–,–
C[C@H](N)CN1CCc2ccc(Br)cc21,inactive,inactive,inactive,inactive,–,inactive,inactive,inactive,–,–
N[C@@H](CCl)C(=O)O,inactive,–,inactive,inactive,inactive,inactive,inactive,inactive,–,–
COC(=O)N1CCN(C(=O)Cc2ccc(Cl)c(Cl)c2)C(CN2CCCC2)C1 (stereo not given),inactive,–,inactive,inactive,inactive,inactive,inactive,inactive,–,–
CCS(=O)(=O)Nc1cccc(C(=C2CCCCC2)c2cnc[nH]2)c1,inactive,–,inactive,inactive,inactive,inactive,inactive,inactive,–,–
CC1(C(=O)O)C2CCC(O2)C1(C)C(=O)O (stereo not given),inactive,–,13.1 µM (active),18.5 µM (active),–,–,3.69 µM (active),–,–,–
Cc1c2ccncc2c(C)c2c1[nH]c1ccccc12,10 µM (active),inactive,–,–,–,7.08 µM (active),inactive,–,–,–
CN(N=O)c1cc(O)ccc1O,7.94 µM (active),28.2 µM (active),–,–,inactive,inactive,inactive,–,–,–
CCn1cnc2c(Nc3cccc(Cl)c3)nc(N[C@@H]3CCCC[C@@H]3N)nc21,inactive,inactive,–,18.5 µM (active),–,3.55 µM (active),–,–,–,–
O=P(O)(O)C(Cl)(Cl)P(=O)(O)O,inactive,inactive,–,–,inactive,inactive,–,–,–,–
O=C(O)c1cc[c]([Hg][Cl])cc1,inactive,–,inactive,inactive,inactive,inactive,inactive,inactive,–,–
CN(C(=O)Cc1ccc(Cl)c(Cl)c1)C(CN1CCCC1)c1cccc(OCC(=O)O)c1 (stereo not given),inactive,inactive,–,inactive,inactive,inactive,inactive,inactive,–,–
COc1ccc2c(c1)/C(=C/c1cnc[nH]1)C(=O)N2,inactive,inactive,10.4 µM (active),–,inactive,–,–,6.56 µM (active),–,–
COc1cc(CC(C)N)c(OC)cc1I (stereo not given),inactive,inactive,–,inactive,inactive,inactive,–,–,–,–
Cc1[nH]c2ccc(O)cc2c1CCN,inactive,–,inactive,inactive,inactive,inactive,inactive,inactive,–,–
CC(C)CC(NP(=O)(O)O[C@@H]1O[C@@H](C)[C@H](O)[C@@H](O)[C@H]1O)C(=O)NC(Cc1c[nH]c2ccccc12)C(=O)O (stereo not given in full),inactive,inactive,–,–,inactive,inactive,–,–,–,–
COc1ccc2c(c1)C13CCCCC1C(C2)N(C)CC3 (stereo not given),inactive,inactive,–,inactive,inactive,inactive,inactive,–,–,–
Cc1sc2ccccc2c1CC1=NCCN1,inactive,inactive,–,inactive,inactive,inactive,inactive,inactive,–,–
CN1CC[C@@]2(C)c3cc(O)ccc3N(C)C12 (stereo not given in full),inactive,–,inactive,inactive,–,–,inactive,–,–,–
Ic1ccccc1CNC1C2CCN(CC2)C1C(c1ccccc1)c1ccccc1 (stereo not given),inactive,inactive,–,16.5 µM (active),–,17.8 µM (active),–,6.56 µM (active),–,–
O=C1CC[C@@]2(O)C3Cc4ccc(O)c5c4C2(CCN3CC2CC2)[C@H]1O5 (stereo not given in full),inactive,–,inactive,inactive,inactive,inactive,inactive,inactive,–,–
